40 compounds from PubChem BioAssay (NCI) can be followed below.

This is part of a sample that, as a whole, favours compounds with a hit. Of some 83,000 tested, about 20% had one in any assay.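 Single-concentration screen, 48 h exposure, 96-well plates. Endpoint: percent growth. Below 10 = active.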 Activity calls are given as the source filed them.

The test concerns UACC-62 melanoma. The test is described as follows: NCI-60 one-dose screen, 48 h (100 = growth as untreated, 0 = no growth, -100 = all killed). The note with it: 10 µM unless noted. As to the method: Growth inhibition of the UACC-62 human tumor cell line is measured as a screen for anti-cancer activity. Cells are grown in 96 well plates and exposed to the test compound for 48 hours. Compounds are tested at a single concentration, which is 10^-5 M for most compounds. The reported endpoint is percent growth (GI% or GIPRCNT), where numbers from 0 - 100% represent growth inhibition, and numbers from -100% - 0 represent cell death. For example, a value of 40 represents 60% growth inhibition. A value of 0 means no net growth occurred over the course of the experiment. A value of -40 indicates 40% of cells at the beginning of the experiment died by the end of the experiment. A value of -100 means all cells are dead at the end of the experiment.
NCI-60 Human Tumor Cell Lines Screen was performed using the standard one-dose NCI protocol, which is described in more detail at https://dtp.cancer.gov/discovery_development/nci-60/default.htm.
Compounds with GIPRCNT values below 10 were considered active. Activity score was based on GIPRCNT using the following formula: […]
Score is 0 for GIPRCNT values of 100 or above, 50 for GIPRCNT values of 0, and 100 for GIPRCNT values of -100.
As for `CCCn1c(N)c(C(=O)CNc2ccc(I)cc2)c(=O)[nH]c1=O`, the growth is 37.1% (inactive).

As to `C=C1CC[C@@H]2[C@](C)(COC(C)=O)[C@H](OC(C)=O)CC[C@@]2(C)[C@@H]1CC(NCc1ccccc1)C1=CCOC1=O` (stereo not given in full), the growth was 38.8% (inactive).

Regarding `COc1ccc(C2=NN(C(C)=O)C(c3c(C)nn(-c4ccccc4)c3N3CCOCC3)C2)cc1` (stereo not given), the growth is 87.8% (inactive).

Turning to `CCCCCCC(CC#N)(CCC)CCCC` (stereo not given), the growth is 101% (inactive).

With `CC(=O)Nc1ccc(C(=O)COc2ccc(/C=C3\CCc4ccccc4C3=O)cc2)cc1`, the growth was 99.7% (inactive).

On to `Cc1cc2c(cc1C)[n+](Cc1ccc3ccccc3n1)cn2Cc1ccc2ccccc2n1`, for which the growth was -38.1% (active).

Turning to `COc1cc2c(cc1OC)C(=O)/C(=C/c1cccc(OCC(=O)c3ccccc3)c1)C2`, the growth was 68.1% (inactive).

Consider `CS(=O)(=O)N1CCN(Cc2cc3nc(-c4cccc5[nH]ncc45)nc(N4CCOCC4)c3s2)CC1` (tested in a mixture with another compound), for which the growth was -13.5% (active).

With `CCCCCCCCCCCCCCCCNC(=O)Nc1ccc2ccccc2c1`, the growth was 92.7% (inactive).

For the compound `O=C(/C=C/c1cccc(O)c1)c1cccc(-n2cc(-c3ccccc3)[nH]c2=O)c1`, the growth was 55.7% (inactive).

For the compound `FC(F)(F)c1ccc(-c2cnc(-c3nn[nH]n3)nc2NC2CCCCCC2)cc1`, the growth was 41.6% [50 µM] (inactive).

For the compound `Oc1ccc(/C=N/Nc2nc3ccccc3s2)c(O)c1`, the growth is 35.8% (inactive).

Consider `BrC1CC(Br)c2c1c1c(c3c2C(Br)CC3Br)C(Br)CC1Br` (stereo not given), for which the growth is 82.4% (inactive).

As to `C=C1CCC2C3(C)COC(c4ccccc4)OC3CCC2(C)C1C/C=C1/C(=O)OCC1OC(C)=O` (stereo not given), the growth was 90.2% (inactive).

On to `CC[C@@H](c1ccc(O)c(O)c1)[C@@H](CC)c1ccc(O)c(O)c1`, for which the growth was 64.5% (inactive).

Take `COc1ccc2c(c1)CC[C@@H]1[C@@H]2CC[C@]2(C)[C@@H](O)C(=O)C[C@@H]12`: the growth was 94.5% (inactive).

Turning to `CC(C)N(Cc1ccccc1)c1c(S)ssc1=S`, the growth is 34.1% (inactive).

On to `Cc1ccc(/C=C(/C#N)n2nnc3ncccc32)cc1`, for which the growth was 22.1% (inactive).

In the case of `COC(=O)c1c(NC(=O)CSc2nnnn2-c2ccc(OC)cc2)sc(C)c1C`, the growth was 74.8% (inactive).

On to `O=c1[nH]c(N2CCC(Cc3ccccc3)CC2)nc2sc3c(c12)CCCC3`, for which the growth was 98.1% (inactive).

As for `CCSc1nc(-c2ccc(F)cc2)c(C#N)c(=O)[nH]1`, the growth was 97.5% (inactive).

As for `Cc1n(Cc2ccc3ccccc3c2)cc[n+]1Cc1ccc2ccccc2c1`, the growth was -40.3% (active).

On to `CCSc1nc(-c2cccs2)n2nc(-c3ccco3)cc2n1`, for which the growth was 85.2% (inactive).

For `N#Cc1c(NC(=O)c2ccco2)[n+]([O-])c2cc(Cl)c(Cl)cc2[n+]1[O-]`, the growth was 85.2% (inactive).

For `COc1cc(/C=C/c2cc(/C=C/c3ccc(O)c(OC)c3)n(C(=O)Cc3ccccc3)n2)ccc1O`, the growth is 1.59% (active).

As to `CCCCc1ccc(C(N)=O)nc1`, the growth was 93.1% (inactive).

`COC(=O)[C@H]1[C@H]2C[C@@H]3c4[nH]c5cc(OC)ccc5c4CCN3C[C@H]2C[C@@H](OC(=O)/C=C/c2cc(OC)c(OC)c(OC)c2)[C@@H]1OC`: the growth was 87.4% (inactive).

Consider `O=C(Nc1nc(-c2ccc(Cl)cc2)cs1)c1cc(-c2ccc(Br)cc2)nc2ccc(Cl)cc12`, for which the growth was 42% (inactive).

On to `COc1cccc(N2CCN(c3cccc(C)n3)CC2)c1`, for which the growth was 95.1% (inactive).

Turning to `O=[N+]([O-])c1ccc2[nH]cc(-c3c4ccccc4cc4[nH]c5ccc([N+](=O)[O-])cc5c34)c2c1`, the growth is 28.6% (inactive).

As to `COc1cc(NC(C)CCCN)c2nc(C)ccc2c1Oc1ccc(F)cc1` (stereo not given), the growth is 81.9% (inactive).

`COc1cnc2c(c1)C(=O)c1c-2n(CCCNC(C)C)c(=O)c2cc(F)ccc12`: the growth is -44.2% (active).

As to `COc1ccc(CCN2C(=O)CCC3=C2CCCC3=O)cc1OC`, the growth was 105% (inactive).

Regarding `Nc1ccccc1-c1ccn[nH]1`, the growth was 48.4% (inactive).

Consider `CCN1CCN(c2nc(NNC(=O)Cc3ccccc3)nc(N3CCN(C(c4ccccc4)c4ccccc4)CC3)n2)CC1`, for which the growth was 84.7% (inactive).

As to `COC(=O)[C@H](Cc1cn(C)cn1)NC(=O)[C@@H](NC(=O)Nc1cc(C(F)(F)F)cc(C(F)(F)F)c1)C(C)C`, the growth is -93.1% [100 µM] (active).

For the compound `O=C(Oc1ccccc1)C(Br)C(Br)c1ccccc1` (stereo not given), the growth was 101% (inactive).

Regarding `C/C(=C\CCc1ccoc1)CC/C=C(\C)CCCN1CCOCC1`, the growth was 62.5% (inactive).

As for `COc1ccc2c(c1)c(CC(=O)[Se]C)c(C)n2C(=O)c1ccc(Cl)cc1`, the growth is 33.6% (inactive).

As to `Oc1c(Cl)cc(Cl)c(Cl)c1Cc1c(O)c(Cl)cc(Cl)c1Cl`, the growth was 2.95% (active).
